This is an account of results in PubChem BioAssay AID588676 (Johns Hopkins Ion Channel Center, 2011).

The whole screen tested about 310,000 compounds, of which about 3,900 (1.3%) were called active.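 Rule for the calls: active = calcium-response B-score plate-corrected more than 3 library SD below zero, starting fluorescence within 5 deviations, no agonist response on first addition; inactive = the rest.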 This excerpt belongs to a sample that is enriched for actives.

Sequence of Mas-related G-protein coupled receptor member X1 (Homo sapiens) (Q96LB2 whole entry, looked up): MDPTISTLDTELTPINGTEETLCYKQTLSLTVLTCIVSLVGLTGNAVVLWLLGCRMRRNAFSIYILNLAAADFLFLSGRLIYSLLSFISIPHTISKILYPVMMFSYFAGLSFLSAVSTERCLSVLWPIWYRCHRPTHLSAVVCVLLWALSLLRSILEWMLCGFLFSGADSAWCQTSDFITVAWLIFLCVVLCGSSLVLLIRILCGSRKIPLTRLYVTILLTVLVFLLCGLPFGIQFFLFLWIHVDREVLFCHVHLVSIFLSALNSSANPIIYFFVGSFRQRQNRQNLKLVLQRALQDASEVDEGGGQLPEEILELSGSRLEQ

This assay addresses Mas-related G-protein coupled receptor member X1 (Homo sapiens) (UniProt Q96LB2). The assay can be described thus: blockade of BAM8-22-evoked MrgX1 calcium response – HEK293 cells, Fluo-4 calcium flux, primary screen (AID 588676).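 For B-score: peak minus trough fluorescence over baseline after final BAM8-22 challenge near maximal dose.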 To be noted: Fluo-4, BAM8-22 antagonism, at 10 µM; stronger effect = lower value.
Turning to `Cn1nc(C(F)(F)F)cc1-c1ccc(/C=C(\C#N)C(=O)c2cccc(C(F)(F)F)c2)s1`, the B-score result was “inactive”.
The entry for `O=C(COC(=O)c1ncc(Cl)c(Cl)c1Cl)NCc1cccs1` is “inactive”.
The entry for `Cc1ccc(NC(=O)/C(=C/c2ccc([N+](=O)[O-])cc2)NC(=O)c2ccccc2)cc1` is “inactive”.
For `O=C(/C=C/c1ccc(Cl)cc1Cl)NCc1ccco1` the value was “inactive”.
`CCN(CC)c1ccc(C(=O)NNC(=O)CCc2nc3ccccc3c(=O)[nH]2)cc1`: the B-score entry was “inactive”.
The entry for `O=C(CSc1nnnn1-c1ccccc1)NCc1ccco1` is “inactive”; for `COC(=O)c1sccc1NS(=O)(=O)c1ccc(F)cc1F` it is -4.66 (active); for `CCCOc1ccc(N2C(=O)CC(N(CCc3ccc(S(N)(=O)=O)cc3)C(C)=O)C2=O)cc1` (stereo unspecified) it is “inactive”.
For `CCOC(=O)c1ccc(COC(=O)CCc2nc(-c3ccccc3)c(-c3ccccc3)o2)cc1` the value was “inactive”.
On to `COc1ccc(-c2cc(C(F)(F)F)nc(SCCC(=O)NCc3ccco3)n2)cc1`, for which the B-score entry is “inactive”.
The figure for `Cc1ccc(CNC(=O)CSc2nnc3c(n2)[nH]c2ccc(F)cc23)cc1` is -5.01 (active).
For the molecule `COc1ccc(CCNc2cc(N3CCN(C(=O)c4ccccc4OC)CC3)ccc2[N+](=O)[O-])cc1OC`, the B-score is -5.34 (active).
The entry for `Cc1ccc(CN(CC(=O)NCC2CCCO2)S(=O)(=O)c2ccc(C)cc2)cc1` (stereo unspecified) is “inactive”; for `Cc1ccc(C(=O)C(C)OC(=O)Cc2n[nH]c(=O)c3ccccc23)cc1C` (stereo unspecified) it is “inactive”.
For `CCOC(=O)Cc1csc(SCc2cc(=O)oc3cc(O)ccc23)n1` the value was -5.51 (active); for `C/C(=N\NC(=O)Cc1ccc(Br)cc1)c1cccnc1`, “inactive”; for `O=C(NNC1=NCCC1)c1cccc(S(=O)(=O)N2CCCCC2)c1`, “inactive”.
For `Cn1c(NC(=O)c2ccco2)c(-c2ccccc2Cl)c(=O)c2ccccc21` the value was “inactive”.
As for `CCCCN(C1CCS(=O)(=O)C1)S(=O)(=O)c1ccc(C(C)C)cc1` (stereo unspecified), the B-score result was “inactive”.
Consider `CC(=O)Nc1ccc(S(=O)(=O)N2CCC(C(=O)N[C@@H](Cc3ccccc3)C(=O)O)CC2)cc1`, for which the B-score result was “inactive”.
In the case of `Clc1ccc(C=NC23CN4CN(CN(C4)C2)C3)cc1`, the B-score was -6.85 (active).
Take `O=C(O)CN1CCN(C(c2ccccc2)c2ccccc2)CC1`: the B-score entry is “inactive”.
The entry for `O=C(CN(C(=O)c1csnn1)c1cccc(F)c1)NCc1ccc(F)cc1` is “inactive”; for `O=S(=O)(c1ccc(F)cc1)N1CCN(C(=S)NC2CCCC2)CC1` it is “inactive”.
As to `CCOC(=O)C1=C(O)/C(=C/c2cc(C)n(-c3ccccc3)c2C)N=C1C`, the B-score was -4.95 (active).
For `O=C(NC1CCN(Cc2ccccc2)CC1)c1cc(Br)c(Br)[nH]1`, the B-score result was “inactive”.
For `Cc1cccc(NC(=O)COc2ccc(Br)cc2C)n1`, the B-score entry was “inactive”.
Regarding `CC(=O)c1cc(-c2ccccc2)n(CCC(=O)NC2CCCCCC2)c1C`, the B-score entry was “inactive”.
Consider `O=C(NN1C(=O)C2CCCCC2C1=O)c1ccco1` (stereo unspecified), for which the B-score result was “inactive”.
Turning to `COc1ccc(NC(=O)c2sc3nc(C)nc(N4CCN(c5ccccn5)CC4)c3c2C)c(OC)c1`, the B-score result was “inactive”.
For `Cc1cccc(NC(=O)Cn2c(=O)n(Cc3ccccc3)c(=O)c3c(C)c(C)sc32)c1` the value was “inactive”; for `NS(=O)(=O)c1cc(C(=O)OCC(=O)NNC(=O)c2ccccc2)ccc1Cl`, “inactive”; for `COc1cc(CN(C)Cc2nc3cc(C(F)(F)F)ccc3c(=O)[nH]2)ccc1OC(F)F`, “inactive”.
For `CNC(=O)c1[nH]cnc1C(=O)N[C@@H](CC(C)C)C(=O)OC(C)(C)C` the value was “inactive”; for `O=C(Cc1ccccc1)Nc1cccc(C(=O)N/N=C/c2ccco2)c1`, -18.1 (active); for `Cc1ccc2cc(CN(c3ccc(C)c(C)c3)S(C)(=O)=O)c(=O)[nH]c2c1`, “inactive”.
For `Cc1nc2ccccc2nc(C)c1=NOCc1ccc(Cl)cc1Cl` the value was “inactive”; for `CC(Oc1ccc(F)cc1)C(=O)Nc1ccccc1C(=O)NC1CC1` (stereo unspecified), -5.83 (active); for `COc1ccc(C)cc1Nc1nc(C)nc2c1oc1ccccc12`, “inactive”.
For the molecule `COc1cc(C(=O)N(Cc2ccc(N(C)C)cc2)C2CCS(=O)(=O)C2)cc(OC)c1OC` (stereo unspecified), the B-score was -4.58 (active).
For `CSc1ccc(NC(=O)/C=C/C(=O)O)cc1` the value was “inactive”; for `COC(=O)COc1ccc(S(=O)(=O)Nc2ccc(NC(C)=O)cc2)cc1`, “inactive”.
For `Cc1cccc(OCC(=O)NC(=S)Nc2ccccc2N2CCOCC2)c1`, the B-score result is “inactive”.
Take `COc1ccc(NC(=O)CCC(=O)N2CCN(S(=O)(=O)c3ccc(C)cc3)CC2)c(OC)c1`: the B-score entry is “inactive”.
For `Cc1ccc(-c2cn(S(=O)(=O)c3cccc([N+](=O)[O-])c3)nc2N)cc1` the value was “inactive”; for `CCc1ccc(-c2cc3c(=O)n(CC(=O)NCCCN4CCN(Cc5ccccc5)CC4)nc(C)n3n2)cc1`, “inactive”; for `CCOC(=O)c1c(NC(=O)CNC2CCCc3ccccc32)sc(C(N)=O)c1C` (stereo unspecified), -4.67 (active).
For `CN1CCC(=O)N([C@H](CO)Cc2ccccc2)CC1` the value was “inactive”; for `CCc1ccc2c(c1)C1(NN=C(c3ccccc3)S1)C(=O)N2` (stereo unspecified), “inactive”.
The entry for `COc1ccc2c(c1)[C@H]1[C@H](CO2)[C@H](c2ccccc2)[C@]2(C)C(=O)Nc3cc(F)c(F)cc3C(=O)N12` is “inactive”.
Take `CCOc1ccc(NC(=S)N2CCC(NC(=O)c3ccccc3)CC2)cc1`: the B-score result is “inactive”.
For `O=C1CCC(C(=O)N2CCN(c3ccccc3Cl)CC2)CN1CC1CCCCC1` (stereo unspecified) the value was “inactive”; for `CCN(CC)CC(=O)Nc1nn(-c2ccccc2)nc1C(N)=O`, -7.03 (active).
The entry for `Clc1ccc(Nc2nc(-c3cccs3)cs2)nc1` is “inactive”; for `CN1CCN(Cc2c(C(=O)N3CCc4ccccc4C3)nc3ccc(Cl)cn23)CC1` it is “inactive”; for `COc1cccc(CNC(=O)CN(C)S(=O)(=O)c2ccc3c(c2)c(=O)n(C)c(=O)n3C)c1` it is “inactive”.
For `CCOc1ccc(NC(=O)COc2ccc(C(=O)NC3CCCc4ccccc43)cc2OC)cc1` (stereo unspecified) the value was “inactive”.
With `Cc1ccc(S(=O)(=O)n2cccc2CO)cc1`, the B-score entry was “inactive”.
The entry for `O=c1c(Cl)c(NCc2ccc(F)cc2Cl)cnn1C12CC3CC(CC(C3)C1)C2` is “inactive”; for `CCc1nnc(NC(=O)CSc2nnc(Cc3ccccc3)n2-c2ccc(OC)cc2)s1` it is “inactive”.
For `CN(C)c1ccc(C(CC(=O)O)C(=O)O)cc1` (stereo unspecified) the value was “inactive”; for `Cc1nccn1CCCNC(=O)CC1C(=O)NCCN1Cc1ccc(Cl)c(F)c1` (stereo unspecified), “inactive”.
For `CCOC(=O)c1ccc(NC(=O)c2cccnc2)cc1` the value was “inactive”.
On to `COc1cc(-c2c(-c3ccc4c(c3)OCO4)noc2C)ccc1F`, for which the B-score result is “inactive”.
For `Cc1ccc(NC(=O)c2nc[nH]c2C(=O)N[C@@H](CCCCNC(=O)OC(C)(C)C)C(=O)OC(C)(C)C)cc1` the value was -9.54 (active); for `CS(=O)(=O)Nc1ccccc1N=C(c1ccccc1)c1ccccc1`, “inactive”.
